Reference: the supplement of paper PMC6555819

Experiments:
Test in all cases: PBM binding z-score (relative to random genomic background probes); higher = stronger binding; sequences stand for … in GC…GCGATTGACAGCGTAGAATGAAGG
[1] = test system: FXR:RXRa (NR concentration 270 nM, RXRa partner concentration 90 nM)
How it was run: (§1)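 Binding z-scores were set against random background probes. The data came from custom Agilent 4×180K protein-binding microarrays carrying double-stranded probes with 34-nt variable regions, incubated 1 h with ligand-free nuclear receptor dimers. Partner-specific antibodies detected binding, and scanned fluorescence was regression-normalized.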

[2] = test system: LXRa:RXRa (NR concentration 270 nM, RXRa partner concentration 90 nM)
How it was run: as §1

[3] = test system: LXRa homodimer (NR concentration 270 nM)
How it was run: as §1

[4] = test system: LXRb:RXRa (NR concentration 270 nM, RXRa partner concentration 90 nM)
How it was run: as §1

[5] = test system: LXRb homodimer (NR concentration 270 nM)
How it was run: as §1

[6] = test system: PPARa:RXRa (NR concentration 270 nM, RXRa partner concentration 90 nM)
How it was run: as §1

[7] = test system: PPARg:RXRa (NR concentration 180 nM, RXRa partner concentration 90 nM)
How it was run: as §1

[8] = test system: PPARg:RXRa 270nM:90nM, anti-RXR (NR concentration 270 nM, RXRa partner concentration 90 nM)
How it was run: as §1

[9] = test system: PPARg:RXRa 30nM:10nM, anti-RXR (NR concentration 30 nM, RXRa partner concentration 10 nM)
How it was run: as §1

[10] = test system: PPARg:RXRa 90nM:30nM, anti-RXR (NR concentration 90 nM, RXRa partner concentration 30 nM)
How it was run: as §1

[11] = test system: PPARg:RXRa DBDmut IVT, anti-RXR (DBD mutation: RXRa K156A/R161A, NR concentration 270 nM, RXRa partner concentration 90 nM)
How it was run: as §1

[12] = test system: PPARg:RXRa IVT, anti-PPARg (NR concentration 270 nM, RXRa partner concentration 90 nM)
How it was run: as §1

[13] = test system: PPARg DBDmut:RXRa IVT, anti-PPARg (DBD mutation: PPARg1 K132A/R137A, NR concentration 270 nM, RXRa partner concentration 90 nM)
How it was run: as §1

[14] = test system: PPARg DBDmut IVT, anti-PPARg (DBD mutation: PPARg1 K132A/R137A, NR concentration 270 nM)
How it was run: as §1

[15] = test system: PPARg homodimer (NR concentration 180 nM)
How it was run: as §1

[16] = test system: PXR:RXRa (NR concentration 270 nM, RXRa partner concentration 90 nM)
How it was run: as §1

[17] = test system: PXR homodimer (NR concentration 270 nM)
How it was run: as §1

[18] = test system: RARa:RXR (NR concentration 270 nM, RXRa partner concentration 90 nM)
How it was run: as §1

[19] = test system: RARa homodimer (NR concentration 270 nM)
How it was run: as §1

[20] = test system: RARb:RXRa (NR concentration 270 nM, RXRa partner concentration 90 nM)
How it was run: as §1

AGTCCAAGTTCAGGACGAGGTAACGTAAAGCACG
PBM binding z-score [1]: 1.19
PBM binding z-score [2]: 0.849
PBM binding z-score [3]: 0.0911
PBM binding z-score [4]: 0.596
PBM binding z-score [5]: -0.522
PBM binding z-score [6]: 1.35
PBM binding z-score [7]: 0.826
PBM binding z-score [8]: 0.394
PBM binding z-score [9]: 0.136
PBM binding z-score [10]: 0.0902
PBM binding z-score [11]: -0.641
PBM binding z-score [12]: 0.15
PBM binding z-score [13]: -0.559
PBM binding z-score [14]: -0.0596
PBM binding z-score [15]: 0.572
PBM binding z-score [16]: 1.93
PBM binding z-score [17]: 0.749
PBM binding z-score [18]: 1.34
PBM binding z-score [19]: -0.0097
PBM binding z-score [20]: 2.56

CGTCCAAGGACAAGGTCAGTGAAAGAGACTCGAA
PBM binding z-score [1]: 1.56
PBM binding z-score [2]: 1.45
PBM binding z-score [3]: -0.433
PBM binding z-score [4]: 1.46
PBM binding z-score [5]: -0.506
PBM binding z-score [6]: 2.39
PBM binding z-score [7]: 0.883
PBM binding z-score [8]: 1.23
PBM binding z-score [9]: -0.0239
PBM binding z-score [10]: 0.648
PBM binding z-score [11]: 0.434
PBM binding z-score [12]: 0.71
PBM binding z-score [13]: -0.797
PBM binding z-score [14]: -1.03
PBM binding z-score [15]: 1.03
PBM binding z-score [16]: 1.61
PBM binding z-score [17]: 0.632
PBM binding z-score [18]: 2.38
PBM binding z-score [19]: -0.259
PBM binding z-score [20]: 3.93

ATCTCTAGGTAAAAGTTCAATGAATCCCGAGGAT
PBM binding z-score [1]: 1.81
PBM binding z-score [2]: 2.65
PBM binding z-score [3]: 2.7
PBM binding z-score [4]: 2.03
PBM binding z-score [5]: 1.14
PBM binding z-score [6]: 4.88
PBM binding z-score [7]: 8.83
PBM binding z-score [8]: 8.49
PBM binding z-score [9]: 8.81
PBM binding z-score [10]: 9.69
PBM binding z-score [11]: 2.16
PBM binding z-score [12]: 4.28
PBM binding z-score [13]: 1.95
PBM binding z-score [14]: 1.61
PBM binding z-score [15]: 2.08
PBM binding z-score [16]: 3.09
PBM binding z-score [17]: 2.8
PBM binding z-score [18]: 2.86
PBM binding z-score [19]: 1.09
PBM binding z-score [20]: 2.64

ATATGTAGGTTAAGGGTCATTCATGTTGGTTCGC
PBM binding z-score [1]: 5.05
PBM binding z-score [2]: 4.86
PBM binding z-score [3]: 3.12
PBM binding z-score [4]: 4.48
PBM binding z-score [5]: 1.33
PBM binding z-score [6]: 6.66
PBM binding z-score [7]: 11.6
PBM binding z-score [8]: 9.59
PBM binding z-score [9]: 9.79
PBM binding z-score [10]: 10.5
PBM binding z-score [11]: 7.75
PBM binding z-score [12]: 8.04
PBM binding z-score [13]: 2.47
PBM binding z-score [14]: 1.44
PBM binding z-score [15]: 3.15
PBM binding z-score [16]: 4.77
PBM binding z-score [17]: 1.38
PBM binding z-score [18]: 5.63
PBM binding z-score [19]: 2.15
PBM binding z-score [20]: 3.6

ATCGACAGGTCGTGAGGTGAGTATACAGAAAGGC
PBM binding z-score [1]: 1.05
PBM binding z-score [2]: 1.19
PBM binding z-score [3]: 0.0757
PBM binding z-score [4]: 0.943
PBM binding z-score [5]: 0.0816
PBM binding z-score [6]: 2.14
PBM binding z-score [7]: 1.15
PBM binding z-score [8]: 0.86
PBM binding z-score [9]: 0.126
PBM binding z-score [10]: 0.461
PBM binding z-score [11]: -0.42
PBM binding z-score [12]: 0.86
PBM binding z-score [13]: -0.374
PBM binding z-score [14]: -0.491
PBM binding z-score [15]: 0.776
PBM binding z-score [16]: 0.904
PBM binding z-score [17]: 0.267
PBM binding z-score [18]: 1.86
PBM binding z-score [19]: 0.537
PBM binding z-score [20]: 1.88

GCGACTGGGGCAAAGCAGGGTACCATAAGGTTGG
PBM binding z-score [1]: -0.153
PBM binding z-score [2]: -0.295
PBM binding z-score [3]: -0.964
PBM binding z-score [4]: -0.249
PBM binding z-score [5]: -1.01
PBM binding z-score [6]: 0.981
PBM binding z-score [7]: 0.93
PBM binding z-score [8]: 0.904
PBM binding z-score [9]: -0.207
PBM binding z-score [10]: 0.227
PBM binding z-score [11]: 3.87
PBM binding z-score [12]: 3.24
PBM binding z-score [13]: -0.359
PBM binding z-score [14]: -0.643
PBM binding z-score [15]: -0.201
PBM binding z-score [16]: -0.102
PBM binding z-score [17]: -0.367
PBM binding z-score [18]: 0.315
PBM binding z-score [19]: -0.579
PBM binding z-score [20]: 0.894

AATACAGGGTCAATAGGCCAGAGTAGGTACGAAT
PBM binding z-score [1]: 6.54
PBM binding z-score [2]: 5.03
PBM binding z-score [3]: 0.816
PBM binding z-score [4]: 3.72
PBM binding z-score [5]: 0.669
PBM binding z-score [6]: 5.72
PBM binding z-score [7]: 6.47
PBM binding z-score [8]: 5.46
PBM binding z-score [9]: 2.53
PBM binding z-score [10]: 4.61
PBM binding z-score [11]: 2.44
PBM binding z-score [12]: 4.21
PBM binding z-score [13]: 1.55
PBM binding z-score [14]: 0.759
PBM binding z-score [15]: 2.2
PBM binding z-score [16]: 2.69
PBM binding z-score [17]: 0.585
PBM binding z-score [18]: 3.85
PBM binding z-score [19]: 0.911
PBM binding z-score [20]: 4.17

ATATGTTGGTTAGCTGGGGTCATTCAGACTAGGC
PBM binding z-score [1]: 3.89
PBM binding z-score [2]: 4.15
PBM binding z-score [3]: 2.39
PBM binding z-score [4]: 4.32
PBM binding z-score [5]: 1.69
PBM binding z-score [6]: 4.26
PBM binding z-score [7]: 1.3
PBM binding z-score [8]: 2.46
PBM binding z-score [9]: 0.784
PBM binding z-score [10]: 1.8
PBM binding z-score [11]: 0.909
PBM binding z-score [12]: 1.74
PBM binding z-score [13]: 0.767
PBM binding z-score [14]: 1.26
PBM binding z-score [15]: 2.8
PBM binding z-score [16]: 5.64
PBM binding z-score [17]: 3.66
PBM binding z-score [18]: 5.26
PBM binding z-score [19]: 1.53
PBM binding z-score [20]: 2.72

CGAACTAGGTCATCCAGTACAGTGAATACATTGA
PBM binding z-score [1]: 4.18
PBM binding z-score [2]: 2.86
PBM binding z-score [3]: 0.599
PBM binding z-score [4]: 2.59
PBM binding z-score [5]: 0.209
PBM binding z-score [6]: 4.82
PBM binding z-score [7]: 7.93
PBM binding z-score [8]: 6.36
PBM binding z-score [9]: 4.02
PBM binding z-score [10]: 5.81
PBM binding z-score [11]: 8.25
PBM binding z-score [12]: 8.35
PBM binding z-score [13]: 2.09
PBM binding z-score [14]: 1.3
PBM binding z-score [15]: 1.76
PBM binding z-score [16]: 2.09
PBM binding z-score [17]: 1.66
PBM binding z-score [18]: 2.26
PBM binding z-score [19]: 0.426
PBM binding z-score [20]: 3.78

AATACAGGGTCACTAAGCCAGAGTAGGTACGAAT
PBM binding z-score [1]: 6.17
PBM binding z-score [2]: 4.69
PBM binding z-score [3]: 0.732
PBM binding z-score [4]: 3.96
PBM binding z-score [5]: 0.99
PBM binding z-score [6]: 5.51
PBM binding z-score [7]: 6.22
PBM binding z-score [8]: 5.26
PBM binding z-score [9]: 2.31
PBM binding z-score [10]: 3.83
PBM binding z-score [11]: 3.03
PBM binding z-score [12]: 4.56
PBM binding z-score [13]: 1.91
PBM binding z-score [14]: 0.89
PBM binding z-score [15]: 2.06
PBM binding z-score [16]: 3.23
PBM binding z-score [17]: 0.477
PBM binding z-score [18]: 4.15
PBM binding z-score [19]: 0.677
PBM binding z-score [20]: 4.17

CGAACTAGGTCATCCAGGACAGGGAATACATTGA
PBM binding z-score [1]: 4.45
PBM binding z-score [2]: 2.35
PBM binding z-score [3]: 0.51
PBM binding z-score [4]: 1.85
PBM binding z-score [5]: 0.035
PBM binding z-score [6]: 4.75
PBM binding z-score [7]: 7.8
PBM binding z-score [8]: 6.18
PBM binding z-score [9]: 3.9
PBM binding z-score [10]: 5.82
PBM binding z-score [11]: 7.79
PBM binding z-score [12]: 8.34
PBM binding z-score [13]: 3.98
PBM binding z-score [14]: 2.59
PBM binding z-score [15]: 1.77
PBM binding z-score [16]: 1.6
PBM binding z-score [17]: 0.593
PBM binding z-score [18]: 2.36
PBM binding z-score [19]: 0.244
PBM binding z-score [20]: 3.78
